Screens as filed in PubChem BioAssay.
B2AR arrestin ag: agonists recruiting beta-arrestin to human beta2-adrenergic receptor. P07550. HTLA Tango cells, beta-arrestin recruitment, luciferase luminescence, 18 h. Potency, µM (series often up to 46.1 µM), usual class: activators. 44,000 tested, under 10 active;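 note: potency is the fitted concentration of half-maximal effect; 0% = DMSO and full agonism = EC100 isoproterenol or metaproterenol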
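Ligand-induced beta-arrestin recruitment to recombinant beta2-AR is measured via a tTA-driven luciferase reporter in Tango cells after 18 hr compound exposure at 37 degrees C. Concentrations span up to 46 microM.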
FH mod: Identification of activators of human fumarate hydratase by quantitative high-throughput screening; Fumarate hydratase, mitochondrial (Homo sapiens), P07954; FH coupled MDH/diaphorase resazurin fluorescence, 15 min; Potency, µM (top dose mostly 79.9 µM), without a hit: at the highest dose activity change, negative = inhibition, actives largely listed as inhibitors; 54,000 compounds, 0.22% hits; note: potency is the fitted concentration of half-maximal effect; % is set by controls: 0 for no effect and ±100 for the full control effect; the screen sought activators but most active calls are inhibition curves; nearly all actives have a fitted effect of over 45% in size
HTT prom inh: HTT promoter inhibition; 48,000 compounds, 0.93% hits; HEK293 HTT promoter firefly luciferase reporter, 24 h; Potency, µM (series often up to 57.5 µM), without a hit: top-dose activity change, negative = inhibition, usual class: inhibitors; note: potency is the fitted concentration of half-maximal effect; nearly all actives have a fitted effect of over 50% in size
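Luminescence was read after Dual-Glo reagent and a 10 min room-temperature incubation. Values were normalized to vehicle (0% activity) and zero RLU (-100% activity). Reporter HEK293 cells had been exposed to compounds (up to 57.5 uM final) for 24 h.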
HTT-AS promoter: HTT-AS promoter activation; HEK293 HTT-AS promoter firefly luciferase reporter, 24 h; response scale: percent change from vehicle, -100% = no light; 48,000 compounds, 0.24% hits; Potency, µM (top dose mostly 57.5 µM), for inactives: top-dose activity change, positive = activation, usual class: activators; note: potency is the fitted concentration of half-maximal effect; nearly all actives have a fitted effect of over 55% in size
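HEK293 luciferase promoter-reporter cells (2,500/well) plated 24 h, then compounds added at up to 57.5 uM final for 24 h at 37 °C. Firefly luminescence by Dual-Glo, normalized to vehicle (0%) and zero RLU (-100%).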
GPR32 ag: agonists of human resolvin D1 receptor DRV1 (GPR32); 48,000 compounds, 2.5% hits; CHO-K1 GPR32 beta-arrestin PathHunter luminescence, 90 min; zero percent set by DMSO-only wells; O75388; activation, % at 76.9 µM;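 active = activation of at least 60% and not above a set upper limit, about 1 call in 100 departs from these limits; inconclusive = activation of 40% to 60%, or above that upper limit; inactive = activation under 40%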; note: 0% is about no effect
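Cells are plated overnight, treated with compounds in DMSO for 90 minutes at 37 °C, and developed with PathHunter detection reagent for 1 hour before luminescence is read; signal reflects beta-arrestin binding to GPR32 in engineered CHO-K1 cells.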
GALC G270D act: enhancers of human galactocerebrosidase G270D mutant activity in cells; AID 1159614; 45,000 compounds, 0.1% hits; P54803; Potency, µM (top dose mostly 57.5 µM), most hits filed as activators; 145M-Twi-hGALC-G270D cells (Twitcher mouse brain line with human GALC G270D), HMU-beta-Gal fluorescence, 48 h; note: potency is the fitted concentration of half-maximal effect; 0% is about no effect; nearly all actives have a fitted effect of over 65% in size
Target sequence (P54803 whole entry G286D): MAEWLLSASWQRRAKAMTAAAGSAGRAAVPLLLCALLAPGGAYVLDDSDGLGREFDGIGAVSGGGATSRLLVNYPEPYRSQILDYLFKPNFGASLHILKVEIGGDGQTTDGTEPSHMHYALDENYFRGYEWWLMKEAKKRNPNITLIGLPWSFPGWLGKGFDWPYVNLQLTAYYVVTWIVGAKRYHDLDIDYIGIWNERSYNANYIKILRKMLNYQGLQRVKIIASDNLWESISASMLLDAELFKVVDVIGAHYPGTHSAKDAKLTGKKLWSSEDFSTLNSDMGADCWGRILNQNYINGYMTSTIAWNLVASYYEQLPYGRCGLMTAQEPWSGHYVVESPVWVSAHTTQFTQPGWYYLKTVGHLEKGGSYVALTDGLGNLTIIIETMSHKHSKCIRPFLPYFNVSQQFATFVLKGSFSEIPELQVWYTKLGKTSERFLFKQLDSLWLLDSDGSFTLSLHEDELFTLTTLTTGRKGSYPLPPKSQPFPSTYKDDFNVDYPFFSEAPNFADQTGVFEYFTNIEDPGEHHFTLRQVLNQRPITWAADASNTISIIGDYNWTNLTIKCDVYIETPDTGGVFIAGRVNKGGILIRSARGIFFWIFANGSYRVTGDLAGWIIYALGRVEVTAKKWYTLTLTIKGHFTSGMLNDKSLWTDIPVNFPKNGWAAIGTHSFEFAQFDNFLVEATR
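Mutant human GALC (G270D), stably expressed in a Twitcher mouse brain cell line lacking endogenous GALC, is measured in live-treated cells via 6-hexadecanoylamino-4-methylumbelliferyl-β-galactoside hydrolysis (0.1 mM final, pH 5.2) with fluorescent detection.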
Numbers without * were called inactive; ! = not confirmed by another sample; [ ] = another dose, or the depositor's remark. Shown are actives, neighbours in structure and some others; about 3.7% of the full set was active somewhere. Unless noted, calls come from the whole dose curve; as a rule, active = well fitted curve in the direction sought with a large enough effect; inconclusive = small, poorly fitted or top-dose-only effect, or another doubt; inactive = no such curve, though single readings can be large; an effect the other way counts as inactive or inconclusive.

Results for CN1[C@H]2CC(O)C[C@H]1[C@H]1O[C@H]12 (stereo not given in full) ?
FH mod: -9.5%[53.3 µM]; HTT prom inh: inconclusive; HTT-AS promoter: -54.2%

What do the screens show for `CCOP(=O)(OCC)Oc1ccc2c(C)cc(=O)oc2c1`?
FH mod: 1.6%

What do the screens show for `C[C@@H]1O[C@@H](O[C@H]2CC[C@@]3(C)C(CC[C@@H]4C3CC[C@]3(C)[C@@H](C5=CC(=O)OC5)CC[C@]43O)C2)[C@H](O)[C@H](O)[C@H]1O` (stereo not given in full)?
FH mod: 1.5%[53.3 µM]

Results for COc1ccc(NC(=O)CCc2nc(C3=CCN(Cc4cccc(C)c4)CC3)no2)c(OC)c1 ?
B2AR arrestin ag: inactive; FH mod: inconclusive; HTT prom inh: -11.4%; HTT-AS promoter: 3.7%; GPR32 ag: 14.6; GALC G270D act: inactive

How did COC1CC(O[C@H]2CC[C@]3(C=O)C4CC[C@]5(C)[C@@H](C6=CC(=O)OC6)CC[C@]5(O)[C@@H]4CC[C@@H]3C2)OC(C)C1O[C@@H]1O[C@H](CO)[C@@H](O[C@@H]2O[C@H](CO)[C@@H](O)[C@H](O)[C@H]2O)[C@H](O)[C@H]1O (stereo not given in full) do in these assays?
FH mod: 0.7%[20.6 µM]

How did CC(=O)OC1(c2ccccc2)CCN(CCc2ccccc2)CC1 do in these assays?
FH mod: -0.1%; HTT prom inh: -22.1%[116 µM]; HTT-AS promoter: -19.7%[116 µM]; GPR32 ag: 85.1*; GALC G270D act: inactive

Results for O=C(CCc1nc(C2=CCN(Cc3cccc(Cl)c3)CC2)no1)Nc1ccccc1F ?
B2AR arrestin ag: inactive; FH mod: -18.5%; HTT prom inh: -32.7%; HTT-AS promoter: -12.7%; GPR32 ag: 69.9*; GALC G270D act: inactive

How did Cc1ccc(-n2c(/C=C\c3ccc(F)c(F)c3)nc3ccccc3c2=O)c(C)c1 do in these assays?
B2AR arrestin ag: inactive; FH mod: 4.7%; HTT prom inh: 7.08µM*; HTT-AS promoter: -32.3%; GPR32 ag: 20.2; GALC G270D act: inactive

Results for CCOc1ccc(NC(=O)c2cccn(Cc3cccc(Cl)c3)c2=O)cc1 ?
B2AR arrestin ag: inactive; FH mod: -17.9%; HTT prom inh: 15.8µM*; HTT-AS promoter: -33.5%; GPR32 ag: 7.8; GALC G270D act: inactive

Results for CCOC(=O)N1CCN(c2ncc3c(n2)CC(c2ccccc2O)CC3=O)CC1 (stereo not given) ?
B2AR arrestin ag: inactive; FH mod: -15.4%; HTT prom inh: inconclusive; HTT-AS promoter: -29.6%; GPR32 ag: 76.4*; GALC G270D act: inactive

Results for COc1ccc(NC(=O)c2cccn(Cc3ccc(Cl)cc3)c2=O)c(OC)c1 ?
B2AR arrestin ag: inactive; FH mod: 3.2%; HTT prom inh: 12.6µM*; HTT-AS promoter: -49.7%; GPR32 ag: 38.2; GALC G270D act: inactive

What do the screens show for `CC[C@@H](C)[C@H]1C(=O)O[C@H](C(C)C)C(=O)N(C)[C@@H]([C@@H](C)CC)C(=O)O[C@H](C(C)C)C(=O)N(C)[C@@H]([C@H](C)CC)C(=O)O[C@H](C(C)C)C(=O)N1C`?
FH mod: -1.5%[20.6 µM]

What do the screens show for `C[C@@H]1O[C@@H](O[C@H]2C[C@@H](O)[C@]3(CO)[C@H]4[C@H](O)C[C@]5(C)[C@@H](C6=CC(=O)OC6)CC[C@]5(O)[C@@H]4CC[C@]3(O)C2)[C@H](O)[C@H](O)[C@H]1O`?
FH mod: 6.0%[53.3 µM]; HTT prom inh: inconclusive; HTT-AS promoter: inconclusive; GPR32 ag: 65.2*!; GALC G270D act: inactive

How did CCOC(=O)C1(CCc2ccccc2)CCN(Cc2ccc(NC(C)=O)cc2)CC1 do in these assays?
FH mod: -0.7%

How did O=c1c(O)c(-c2ccc(O)c(O)c2)oc2cc(O)cc(O)c12 do in these assays?
FH mod: inconclusive; HTT prom inh: -12.1%; HTT-AS promoter: -6.5%; GPR32 ag: 108.8*!; GALC G270D act: inactive

How did O=C(Nc1ccc(Br)cc1)c1cc(Br)cc(Br)c1O do in these assays?
FH mod: -24.9%[53.3 µM]; HTT prom inh: 25.0%; HTT-AS promoter: 11.2%; GPR32 ag: 82.3*; GALC G270D act: inactive

Results for COc1ccc(-c2nc(CSCC(=O)N3CCN(c4ccc(F)cc4)CC3)c(C)o2)cc1 ?
B2AR arrestin ag: inactive; FH mod: -14.2%; HTT prom inh: 12.6µM*; HTT-AS promoter: -51.0%; GPR32 ag: -7.0; GALC G270D act: inactive

What do the screens show for `Nc1ncnc2c1ncn2[C@@H]1O[C@H](COP(=O)(O)CP(=O)(O)OP(=O)(O)O)C(O)[C@H]1O` (stereo not given in full)?
FH mod: -20.5%[53.3 µM]

What do the screens show for `COC1CC(O[C@H]2CC[C@]3(C=O)C4CC[C@]5(C)[C@@H](C6=CC(=O)OC6)CC[C@]5(O)[C@@H]4CC[C@]3(O)C2)OC(C)C1O[C@@H]1O[C@H](CO)[C@@H](O)[C@H](O)[C@H]1O` (stereo not given in full)?
FH mod: 18.3%[20.6 µM]

How did Cc1oc2cc3oc(=O)c(CCC(=O)N4CCCCC4)c(C)c3cc2c1C do in these assays?
B2AR arrestin ag: inactive; GPR32 ag: 86.7*

Results for CN(Cc1cccc(-c2ccncc2)c1)C(=O)Oc1ccc(-c2ccc(C(N)=O)cc2)cc1 ?
FH mod: 4.6%

How did C/C=C(\C)C(=O)O[C@H]1[C@H](OC(C)=O)[C@]2(CO)[C@H](O)[C@H](O)[C@]3(C)C(=CCC4[C@@]5(C)CC[C@H](O[C@@H]6O[C@H](C(=O)O)[C@@H](O)[C@H](O[C@@H]7OC[C@H](O)[C@H](O[C@@H]8OC[C@H](O)[C@H](O)[C@H]8O)[C@H]7O)[C@H]6O[C@@H]6O[C@H](CO)[C@@H](O)[C@H](O)[C@H]6O)C(C)(C)C5CC[C@]43C)[C@@H]2CC1(C)C (stereo not given in full) do in these assays?
FH mod: 0.0%[13.5 µM]

What do the screens show for `C[C@H]1C2Cc3ccc(O)cc3[C@@]1(C)CCN2CC1CC1`?
FH mod: -13.3%[53.3 µM]

How did Oc1ccc([C@H]2CNCc3c2ccc(O)c3O)cc1O do in these assays?
FH mod: 30.9µM*; HTT prom inh: 0.3%; HTT-AS promoter: -8.4%; GPR32 ag: -6.2; GALC G270D act: inactive
